Screens: PubChem, National Center for Advancing Translational Sciences (NCATS)
NS1 function inh: influenza NS1 inhibition; Potency, µM (top dose mostly 46.1 µM), inactives show at the top dose activity, positive = more growth; 0.4% of 270,000 active; AID 2326; calls by dose curve; note: actives are rising curves; nearly all actives have a fitted effect of over 50% in size
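Compounds were scored for reversing the slow growth caused by influenza A NS1 in S. cerevisiae, measured by optical density at 600 nm. Assay medium contained 2% galactose at pH 6.0; NS1-free yeast of the same strain were the positive control.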
RE007 growth inh: less growth of the S. pombe RE007 Vpr strain; S. pombe RE007 Vpr strain, BacTiter-Glo ATP luminescence, 24 h; Potency, µM (titrated, usually from 92.2 µM), without a hit: top-dose activity change, negative = less growth, usual class: inhibitors; 0.21% of 360,000 active; active = well fitted falling curve with a large enough effect; inconclusive = small, poorly fitted or top-dose-only effect; inactive = no such curve, though single readings can be large or run the other way; note: % is set by controls: 0 for no effect and ±100 for the full control effect; nearly all actives have a fitted effect of over 50% in size
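Fission yeast RE007 carrying one integrated HIV-1 vpr copy, seeded at OD 0.01 in PMG+AL medium with 23 nL pinned compound. Grown 24 h at 30 degrees; viability read by BacTiter-Glo luminescence after 5 min.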
Tb PYK inh: T. brucei pyruvate kinase inhibition; Q57TT1; TbPYK enzyme, Kinase-Glo Plus ATP luminescence, 45 min; Potency, µM (top dose mostly 76.8 µM), inactives show top-dose activity, negative = inhibition, usual class: inhibitors; 0.12% of 410,000 active; AID 624173; note: % is set by controls: 0 for no effect and ±100 for the full control effect; nearly all actives have a fitted effect of over 50% in size
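Screened from lowest to highest concentration, compounds were pinned into TbPYK/substrate mixtures, and ADP (130 uM final) was added. Plates sat at room temperature for 45 min prior to Kinase-Glo Plus detection by luminescence.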
LmPK inh: inhibitors of Leishmania mexicana pyruvate kinase. purified LmPK, Kinase-Glo ATP luminescence, 1 h. Potency, µM (titrated, usually from 57.5 µM), for inactives: top-dose activity change, negative = inhibition, hits mostly inhibitors. 0.37% of 290,000 active; note: % is set by controls: 0 for no effect and ±100 for the full control effect
Target sequence (Q27686 whole entry, looked up): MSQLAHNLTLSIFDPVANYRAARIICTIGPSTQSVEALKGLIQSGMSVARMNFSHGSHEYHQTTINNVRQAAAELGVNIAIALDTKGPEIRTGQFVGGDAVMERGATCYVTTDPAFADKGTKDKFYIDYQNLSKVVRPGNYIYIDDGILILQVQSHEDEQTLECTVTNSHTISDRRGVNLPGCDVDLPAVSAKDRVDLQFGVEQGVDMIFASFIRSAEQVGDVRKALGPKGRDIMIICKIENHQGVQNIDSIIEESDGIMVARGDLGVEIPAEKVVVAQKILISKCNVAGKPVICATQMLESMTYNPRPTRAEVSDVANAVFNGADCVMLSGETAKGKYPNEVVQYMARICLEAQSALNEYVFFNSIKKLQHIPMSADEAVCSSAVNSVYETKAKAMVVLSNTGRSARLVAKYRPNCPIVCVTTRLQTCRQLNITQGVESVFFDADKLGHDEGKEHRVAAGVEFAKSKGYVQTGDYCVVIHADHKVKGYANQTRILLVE
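Kinase-Glo luminescence read after 1 h RT reaction of 0.1 nM LmPK with 0.5 mM PEP and 0.1 mM ADP. Activity scaled between uninhibited and enzyme-free controls.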
* = called active by the depositor; ? = inconclusive; / = no result given; [ ] = remark or other dose. An excerpt weighted towards active compounds, which were near 0.77% of everything screened. Unless noted, calls come from the whole dose curve; as a rule, active = well fitted curve in the direction sought with a large enough effect; inconclusive = small, poorly fitted or top-dose-only effect, or another doubt; inactive = no such curve, though single readings can be large; an effect the other way counts as inactive or inconclusive. Potency is the fitted concentration of half-maximal effect.

SMILES	NS1 function inh	RE007 growth inh	Tb PYK inh	LmPK inh
S=c1[nH]nc(-c2ccc3ncccc3c2)n1-c1ccc2c(c1)OCCO2	/	-5%	3.5µM*	7.1µM*
COc1ccc(NC(=O)C(=S)N2CCCC2)cc1	4%	16µM*	1%	0%
COc1ccc(-c2n[nH]c(=S)n2-c2ccc(C)cc2C)cc1	9%	7%	18µM*	-2%
S=c1[nH]nc(-c2ccc3c(c2)OCO3)n1-c1ccccc1	29%	21%	?	7.1µM*
Cc1ccc(NC(=O)c2cc(N3C(=O)CCC3=O)ccc2N2CCOCC2)cc1	2%	-8%	-18%	2%
COc1cccc(CNC(=O)CSc2nc3ccccc3nc2Cc2ccc(C)cc2)c1OC	/	/	-5%	/
Cc1cccc(-n2c(-c3ccoc3C)n[nH]c2=S)c1	-6%	1%	?	?
CCCCOC(=O)c1ccc(O)cc1	8%	20%	-5%	-5%
CCOC(=O)COc1ccccc1/C=C\[N+](=O)[O-]	-64%	32µM*	?	2%
CN(Cc1nc(-c2cccs2)no1)CC1COCCO1 (stereo unspecified)	0%	20%	0%	7%
CCOc1ccc(N2C(=O)CC(Sc3nc(C)cc(C)n3)C2=O)cc1 (stereo unspecified)	-7%	-20%	4%	-2%
FC(F)(F)c1ccc(Cl)c(-n2c(Cc3cccs3)n[nH]c2=S)c1	?	17%	?	8.9µM*
Cc1ccccc1C(=O)O/N=C(\N)c1ccccc1	-54%	-17%	?	-75%
CC(=O)N(C1=C(Cl)C(=O)c2ccccc2C1=O)C1CCCCC1	-92%	6.3µM*	0.89µM*	2.8µM*
O=C1C2=C(Nc3cc([N+](=O)[O-])ccc3N2)O[C@@H]1c1ccc([C@H]2OC3=C(Nc4ccc([N+](=O)[O-])cc4N3)C2=O)cc1	8%	/	/	/
COc1ccccc1N1CSC2=C(C#N)C(c3ccc(SC)cc3)CC(=O)N2C1 (stereo unspecified)	18%	-5%	18µM*	-21%
Cc1[nH]c2ccccc2c1C1=CC(=O)C=CC1=O	/	25µM*	4µM*	/
O=c1c[n+](CC[n+]2cc(=O)o[nH]2)[nH]o1	0%	/	/	/
COc1ccccc1-n1c(-c2ccccc2)c[nH]c1=S	/	8%	?	11µM*
COc1cccc(C(=O)Nc2ccccc2)c1	-145%	-17%	-12%	?
COc1ccc(C(=O)CSc2ccc(-c3ccccc3)nn2)cc1	-15%	-15%	-3%	7%
Cc1ccc(NC(=O)CSc2nccn2C2CCCC2)cc1Cl	/	/	1%	/
S=c1[nH]nc(-c2ccc(Cl)cc2)n1-c1cccnc1	3%	23%	?	11µM*
O=C1NN(c2ccccc2)C(=O)/C1=C\c1ccc(-c2cc([N+](=O)[O-])ccc2O)o1	4%	-9%	?	18µM*
Cc1cccc(-n2c(-c3ccncc3)n[nH]c2=S)c1	7%	8%	?	14µM*
SMILES	NS1 function inh	RE007 growth inh	Tb PYK inh	LmPK inh
Cc1ccc2c(c1)C(N1CCCC1=O)CC(c1ccco1)N2 (stereo unspecified)	-72%	?	?	11µM*
Fc1ccc(-c2nc(-c3cnccn3)no2)c(Cl)c1	-5%	-17%	-13%	?
O=C(O)[C@@H]1[C@@H](C(=O)O)[C@@]23CCCC2=C2CC[C@@]3(C(=O)O)[C@@]3(C(=O)O)C[C@@]213	-6%	/	/	/
c1cc(-c2noc(-c3ccc4c(c3)OCO4)n2)ccn1	11%	/	/	/
Cc1nn(C(=O)c2ccccc2)c(C)c1Sc1ccc(Cl)cc1	/	/	1%	/
COc1ccc(-c2cc(-c3n[nH]c(=S)n3-c3cccc4ccccc34)[nH]n2)cc1	3%	2%	-21%	1%
Cc1ccccc1-n1c(-c2csc3ccccc23)n[nH]c1=S	12%	1%	?	14µM*
CC(=O)N1c2ccccc2C2(O)N=C(C)SC12 (stereo unspecified)	-3%	-6%	13µM*	17%
COc1cc(C2Nc3ccccc3-c3nnc(SCc4ccc(C)cc4)nc3O2)cc(OC)c1O (stereo unspecified)	/	/	-15%	/
